Inconclusive results are not listed. Calls of active or inactive are those of the source. Unless noted, calls come from the whole dose curve.
Key:
[1] = Nuclear factor erythroid 2-related factor 2/antioxidant responsive element (Nrf2/ARE) small molecule agonists: qHTS cell viability counter screen in human keratinocytes (AID 1919968; active = well fitted curve in the direction sought with a large enough effect in the repeat runs; an effect the other way counts as inactive or inconclusive; note: nearly all actives have a fitted effect of over 55% in size)
How it was run: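 KeratinoSens cells (HaCaT keratinocytes stably carrying an ARE-luciferase reporter) were seeded at 1,500 cells/well and rested 5 h at 37 C/5% CO2. They were then exposed to compounds in DMSO for 23 h. Viability was read by CellTiter-Fluor fluorescence after 1 h.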

[2] = Nuclear factor erythroid 2-related factor 2/antioxidant responsive element (Nrf2/ARE) small molecule agonists: luciferase reporter gene qHTS assay in human keratinocytes (AID 1919969); note: nearly all actives have a fitted effect of over 35% in size
[3] = target: Gonadotropin-releasing hormone receptor (Homo sapiens) (UniProt P30968); assay: Human gonadotropin-releasing hormone receptor (GnRHR) small molecule agonists, calcium flux assay in GnRHR-HEK293 cells (AID 1920063); note: nearly all actives have a fitted effect of over 35% in size
How it was run: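 HEK293 cells stably expressing human GnRHR were plated 18 h at 37 °C, loaded with calcium dye 1 h at 37 °C, then given compound in agonist mode; fluorescence (Ex/Em 480/540) read kinetically for 3 min at 1 s intervals.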

[4] = target: KiSS-1 receptor (Homo sapiens) (UniProt Q969F8); assay: Human kisspeptin (KISS1R) small molecule agonists, calcium flux assay in KISS1R-HEK293 cells (AID 1920064; active = well fitted curve in the direction sought with a large enough effect in the repeat runs; an effect the other way counts as inactive or inconclusive)
How it was run: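 HEK293 cells stably expressing human KISS1R were plated 18 h at 37 °C, loaded with calcium dye for 1 h at 37 °C, then given compound by pin tool. Fluorescence (Ex/Em 480/540) was read kinetically for 3 min.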

[5] = G protein-coupled receptor (GPCR) small molecule agonists, calcium flux assay: HEK293 wild type cell line counter screen (AID 1920065)
How it was run: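 Cells were plated and cultured 18 h at 37 C/5% CO2, then loaded with calcium dye for 1 h at 37 C. Compounds in DMSO were pin-transferred in agonist mode, and fluorescence (Ex/Em 480/540) was read kinetically for 3 min at 1 s intervals.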

[6] = p53 small molecule agonists, cell-based qHTS assay with human liver microsomes (AID 1963577);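 note: p53 response element beta-lactamase reporter cells with liver microsomes plus NADPH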
How it was run: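 Metabolically competent format: test substances, human liver microsomes and NADPH (both 0.5 mg/mL final) incubated with p53RE-bla cells 16 h at 37 C. Beta-lactamase reporter signal then quantified by fluorescence.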

[7] = p53 small molecule agonists, cell-based qHTS assay with rat liver microsomes (AID 1963578)
How it was run: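 Each plate received p53RE-bla cells, then compound, then rat liver microsomes and NADPH (both 0.5 mg/mL final). Plates were held 16 h at 37 C, and beta-lactamase activity was detected with LiveBLAzer over 2 h.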

[8] = p53 small molecule agonists, cell-based qHTS assay with human liver microsomes: qHTS cell viability counter screen (AID 1963579); note: nearly all actives have a fitted effect of over 45% in size
How it was run: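 Tox21 library compounds, delivered from DMSO stocks, were tested on p53RE-bla cells together with 0.5 mg/mL human liver microsomes and 0.5 mg/mL NADPH (final) over 16 h at 37 C; CellTiter-Glo luminescence served as the cytotoxicity measure.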

[9] = p53 small molecule agonists, cell-based qHTS assay with rat liver microsomes: qHTS cell viability counter screen (AID 1963580); note: nearly all actives have a fitted effect of over 45% in size
How it was run: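 Intracellular ATP, by CellTiter-Glo luminescence, defines viability. HCT-116 p53RE-bla cells, 4,000 per well, were compound-treated in the presence of rat liver microsomes and NADPH for 16 h at 37 C.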

[10] = p53 small molecule agonists, cell-based qHTS assay: qHTS cell viability counter screen (AID 1963581); note: nearly all actives have a fitted effect of over 45% in size
How it was run: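 p53RE-bla HCT-116 cells were exposed to compounds for 16 h at 37 C; after the beta-lactamase FRET read in the same wells, CellTiter-Glo was added and luminescence (intracellular ATP) read after 30 min at room temperature.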

[11] = p53 small molecule agonists, cell-based qHTS assay (AID 1963582; active = well fitted activation curve with a large enough effect in the signal ratio in the repeat runs, not every such curve was filed as active; the % refers to the signal ratio)
How it was run: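 p53RE-bla beta-lactamase reporter cells rested 5 h at 37 C/5% CO2, then received compounds in DMSO by pin transfer and were incubated 16 h at 37 C. LiveBLAzer B/G FRET substrate was loaded for 2 h at room temperature before fluorescence reading.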

[12] = target: 5-hydroxytryptamine receptor 2A (Homo sapiens) (UniProt P28223); assay: 5-hydroxytryptamine receptor 2A (HTR2A) small molecule antagonists, cell-based qHTS assay (AID 1963586); note: nearly all actives have a fitted effect of over 45% in size; note: potency is the fitted concentration of half-maximal effect
How it was run: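 Antagonist-mode intracellular calcium assay: DOI (4 nM) added after 5 min compound pre-incubation at room temperature to dye-loaded HTR2A-CHO cells. Fluorescence followed for 3 min, sampled every second.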

[13] = target: 5-hydroxytryptamine receptor 2A (Homo sapiens) (UniProt P28223); assay: 5-hydroxytryptamine receptor 2A (HTR2A) small molecule agonists, cell-based qHTS assay (AID 1963587); note: nearly all actives have a fitted effect of over 30% in size
How it was run: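 Kinetic calcium-flux fluorescence (2 min, 1 sec intervals) after compound addition in agonist mode. HTR2A-CHO cells were cultured 18 h, then dye-loaded 1 h at 37 C.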

[14] = target: Muscarinic acetylcholine receptor M1 (Homo sapiens) (UniProt P11229); assay: Cholinergic receptor muscarinic 1 (CHRM1) small molecule antagonists, cell-based qHTS assay (AID 1963588); note: nearly all actives have a fitted effect of over 40% in size; note: potency is the fitted concentration of half-maximal effect
How it was run: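 CHRM1-CHO calcium-flux assay, antagonist mode. Cells were seeded 18 h, dye-loaded 1 h at 37 C and given compound for 5 min at RT, then acetylcholine was added at 50nM. FDSS fluorescence was read 3 min; 15 concentrations, three runs.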

[15] = target: Muscarinic acetylcholine receptor M1 (Homo sapiens) (UniProt P11229); assay: Cholinergic receptor muscarinic 1 (CHRM1) small molecule agonists, cell-based qHTS assay (AID 1963589); note: nearly all actives have a fitted effect of over 35% in size
How it was run: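 CHO cells stably expressing human CHRM1, seeded 18 h at 37 C/5% CO2, dye-loaded 1 h at 37 C, then given compound in agonist mode; intracellular calcium fluorescence read kinetically at 1 s intervals. Fifteen concentrations, three independent runs.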

[16] = cAMP Responsive Elements (CRE) small molecule agonists, cell-based qHTS assay (AID 1963590)
How it was run: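 CRE-bla HEK 293T cells in DMEM with 10% dialyzed FBS, NEAA, pyruvate and 25 mM HEPES were plated 18 h at 37 C/5% CO2, then exposed to compounds in DMSO for 3 h before LiveBLAzer B/G FRET substrate addition.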

[17] = target: Beta-2 adrenergic receptor (Homo sapiens) (UniProt P07550); assay: Adrenergic beta2 receptor (ADRB2) small molecule antagonists, cell-based qHTS assay (AID 1963592); note: series mostly up to about 92 µM; nearly all actives have a fitted effect of over 50% in size
How it was run: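 Cells (CHO, stable ADRB2 overexpression) incubated 18-20hr at 37C; compounds added from DMSO; agonist mix (1nM isoproterenol, 100uM IBMX, 25uM Ro-20-1724) added; 0.5hr RT; d2-cAMP and anti-cAMP-cryptate added; 1hr RT; 665/615 nm read.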

[18] = target: D(2) dopamine receptor (Homo sapiens) (UniProt P14416); assay: Dopamine D2 receptor (DRD2) small molecule agonists, cell-based qHTS assay (AID 1963594); note: nearly all actives have a fitted effect of over 35% in size
How it was run: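 cAMP accumulation in DRD2-HEK293 cells measured by HTRF after 1 h detection; compounds added 10 min before NKH477 (200nM […]) forskolin-analogue stimulation, 30 min at room temperature, with Ro20-1724 present at 0.1 mM final.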

[19] = target: D(2) dopamine receptor (Homo sapiens) (UniProt P14416); assay: Dopamine D2 receptor (DRD2) small molecule antagonists, cell-based qHTS assay (AID 1963595; active = well fitted inhibition curve with a large enough effect in the signal ratio in the repeat runs, with a control signal flat; the % refers to the signal ratio)
How it was run: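 Stable D2 receptor HEK293 line, 24 h after seeding. Compound preincubated 10 min, then quinpirole (12 nM) with forskolin analogue NKH477 (200 nM), 30 min, room temperature. Detection by time-resolved FRET of cAMP.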

[20] = cAMP Responsive Elements (CRE) small molecule antagonists, cell-based qHTS assay (AID 1963591; active = well fitted inhibition curve with a large enough effect in the signal ratio in the repeat runs, not every such curve was filed as active; the % refers to the signal ratio)
How it was run: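 CRE-bla HEK293T cells were plated 18 h at 37 °C/5% CO2, pinned with compound in DMSO, then stimulated with NKH477 at 0.25 uM final for 3 h. LiveBLAzer B/G FRET substrate was added and plates incubated 2 h at room temperature.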
% is set by controls: 0 for no effect and ±100 for the full control effect.

Chain of KiSS-1 receptor (Homo sapiens) (Q969F8 whole entry, looked up): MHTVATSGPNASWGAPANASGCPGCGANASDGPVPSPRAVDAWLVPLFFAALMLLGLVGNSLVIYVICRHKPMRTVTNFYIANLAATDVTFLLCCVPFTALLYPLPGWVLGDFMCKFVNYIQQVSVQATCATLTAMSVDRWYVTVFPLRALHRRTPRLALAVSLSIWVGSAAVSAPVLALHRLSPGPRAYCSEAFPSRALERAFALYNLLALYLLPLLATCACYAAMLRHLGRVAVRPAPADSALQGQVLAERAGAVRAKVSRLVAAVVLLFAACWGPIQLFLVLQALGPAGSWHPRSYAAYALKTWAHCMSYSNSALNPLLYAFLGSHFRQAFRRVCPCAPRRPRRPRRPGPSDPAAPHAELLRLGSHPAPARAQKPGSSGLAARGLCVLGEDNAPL
Chain of Gonadotropin-releasing hormone receptor (Homo sapiens) (P30968 whole entry, looked up): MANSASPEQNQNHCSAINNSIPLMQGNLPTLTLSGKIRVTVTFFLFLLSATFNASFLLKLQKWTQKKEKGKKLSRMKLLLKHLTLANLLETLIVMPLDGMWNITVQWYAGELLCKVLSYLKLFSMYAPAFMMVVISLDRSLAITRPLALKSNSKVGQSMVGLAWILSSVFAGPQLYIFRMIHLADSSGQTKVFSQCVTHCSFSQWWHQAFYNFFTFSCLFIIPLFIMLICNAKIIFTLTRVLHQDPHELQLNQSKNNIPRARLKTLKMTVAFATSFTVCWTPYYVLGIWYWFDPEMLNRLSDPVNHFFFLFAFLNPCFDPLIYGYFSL
Chain of 5-hydroxytryptamine receptor 2A (Homo sapiens) (P28223 whole entry, looked up): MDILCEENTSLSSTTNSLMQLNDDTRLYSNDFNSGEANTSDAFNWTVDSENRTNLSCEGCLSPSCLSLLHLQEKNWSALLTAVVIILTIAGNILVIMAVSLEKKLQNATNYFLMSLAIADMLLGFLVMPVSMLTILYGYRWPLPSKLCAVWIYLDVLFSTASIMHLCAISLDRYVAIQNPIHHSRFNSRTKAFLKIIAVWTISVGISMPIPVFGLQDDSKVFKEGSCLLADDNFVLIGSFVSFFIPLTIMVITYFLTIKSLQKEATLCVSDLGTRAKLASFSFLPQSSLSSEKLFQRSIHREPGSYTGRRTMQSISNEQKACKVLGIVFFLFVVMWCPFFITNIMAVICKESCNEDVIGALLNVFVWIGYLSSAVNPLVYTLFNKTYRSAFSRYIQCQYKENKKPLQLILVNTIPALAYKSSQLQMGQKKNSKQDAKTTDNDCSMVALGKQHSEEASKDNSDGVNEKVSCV
Chain of Beta-2 adrenergic receptor (Homo sapiens) (P07550 whole entry, looked up): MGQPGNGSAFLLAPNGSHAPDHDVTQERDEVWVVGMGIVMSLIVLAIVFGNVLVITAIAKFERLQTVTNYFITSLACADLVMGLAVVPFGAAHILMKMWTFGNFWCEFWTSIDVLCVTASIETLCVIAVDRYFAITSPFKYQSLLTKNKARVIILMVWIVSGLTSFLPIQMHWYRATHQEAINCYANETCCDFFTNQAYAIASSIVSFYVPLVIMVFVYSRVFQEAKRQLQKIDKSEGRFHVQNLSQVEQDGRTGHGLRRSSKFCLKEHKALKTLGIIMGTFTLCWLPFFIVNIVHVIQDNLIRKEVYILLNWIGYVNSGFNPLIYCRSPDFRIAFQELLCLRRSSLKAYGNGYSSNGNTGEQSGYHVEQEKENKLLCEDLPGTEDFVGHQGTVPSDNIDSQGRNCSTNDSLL
Chain of Muscarinic acetylcholine receptor M1 (Homo sapiens) (P11229 whole entry, looked up): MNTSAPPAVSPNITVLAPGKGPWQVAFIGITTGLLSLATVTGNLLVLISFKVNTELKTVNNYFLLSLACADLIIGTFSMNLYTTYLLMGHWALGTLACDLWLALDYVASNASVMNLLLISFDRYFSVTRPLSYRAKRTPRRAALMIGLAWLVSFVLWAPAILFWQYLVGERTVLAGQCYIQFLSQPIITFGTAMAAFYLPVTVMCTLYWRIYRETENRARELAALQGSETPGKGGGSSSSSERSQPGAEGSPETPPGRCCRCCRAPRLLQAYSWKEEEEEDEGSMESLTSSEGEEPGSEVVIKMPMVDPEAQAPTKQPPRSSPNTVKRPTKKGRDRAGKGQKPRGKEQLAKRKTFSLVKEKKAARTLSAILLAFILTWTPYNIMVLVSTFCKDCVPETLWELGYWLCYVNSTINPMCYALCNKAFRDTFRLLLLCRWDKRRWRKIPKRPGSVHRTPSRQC
Chain of D(2) dopamine receptor (Homo sapiens) (P14416 whole entry, looked up): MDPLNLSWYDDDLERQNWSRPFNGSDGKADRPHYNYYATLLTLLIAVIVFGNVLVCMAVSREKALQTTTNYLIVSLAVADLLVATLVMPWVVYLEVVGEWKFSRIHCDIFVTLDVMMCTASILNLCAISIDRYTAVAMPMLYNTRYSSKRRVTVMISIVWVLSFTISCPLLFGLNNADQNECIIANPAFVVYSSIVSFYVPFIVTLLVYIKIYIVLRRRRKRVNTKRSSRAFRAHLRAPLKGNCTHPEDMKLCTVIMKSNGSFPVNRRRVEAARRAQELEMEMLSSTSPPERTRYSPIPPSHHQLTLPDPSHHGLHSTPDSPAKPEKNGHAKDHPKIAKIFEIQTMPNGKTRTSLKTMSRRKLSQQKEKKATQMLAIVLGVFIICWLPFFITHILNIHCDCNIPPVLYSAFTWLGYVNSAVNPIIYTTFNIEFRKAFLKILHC

SCCCCCCCCS
inactive: Potency [1] | Potency [2] | Potency [3] | outcome [4] | outcome [5] | Potency [6] | Potency [7] | Potency [8] | Potency [9] | Potency [10] | Potency [11] | Potency [12] | Potency [13] | Potency [14] | Potency [15] | Potency [16] | Potency [17] | Potency [18] | Potency [19]

CCN(CC)CCOc1ccccc1C(=O)CCc1ccccc1
active: Potency [12] 1300 nM | Potency [14] 2310 nM
inactive: Potency [1] | Potency [2] | Potency [3] | outcome [4] | outcome [5] | Potency [6] | Potency [7] | Potency [8] | Potency [9] | Potency [10] | Potency [11] | Potency [13] | Potency [15] | Potency [16] | Potency [17] | Potency [18] | Potency [19]

O=S(=O)(O)CCO
inactive: Potency [1] | Potency [2] | Potency [3] | outcome [4] | outcome [5] | Potency [6] | Potency [7] | Potency [8] | Potency [9] | Potency [10] | Potency [11] | Potency [12] | Potency [13] | Potency [14] | Potency [15] | Potency [16] | Potency [20] | Potency [17] | Potency [19]

CC1(C)S[C@@H]2[C@H](NC(=O)C(c3ccccc3)S(=O)(=O)O)C(=O)N2[C@H]1C(=O)O (some centres not stated)
inactive: Potency [1] | Potency [2] | Potency [3] | outcome [4] | outcome [5] | Potency [6] | Potency [7] | Potency [8] | Potency [9] | Potency [10] | Potency [11] | Potency [12] | Potency [13] | Potency [14] | Potency [15] | Potency [16] | Potency [17] | Potency [19]

CCOC(=O)[C@H](C)O
inactive: Potency [1] | Potency [2] | Potency [3] | outcome [4] | outcome [5] | Potency [6] | Potency [7] | Potency [8] | Potency [9] | Potency [10] | Potency [11] | Potency [12] | Potency [13] | Potency [14] | Potency [15] | Potency [16] | Potency [17] | Potency [18] | Potency [19]

Nc1ccc(NC(=O)c2ccc(N)cc2)cc1
inactive: Potency [1] | Potency [2] | Potency [3] | outcome [4] | outcome [5] | Potency [6] | Potency [7] | Potency [8] | Potency [9] | Potency [10] | Potency [11] | Potency [12] | Potency [13] | Potency [14] | Potency [15] | Potency [16] | Potency [20] | Potency [18] | Potency [19]

NC[C@H]1O[C@H](O[C@H]2[C@H](O[C@@H]3O[C@H](CO)[C@@H](O)[C@H]3O)C(O)[C@H](N)C[C@@H]2N)[C@H](N)[C@@H](O)[C@@H]1O (some centres not stated)
inactive: activity change, negative = cytotoxicity [1] -6.49% [at 8.39 µM] | activity, positive = activation [2] -8.73% [at 8.39 µM] | activity change [3] -0.504% [at 5.22 µM, hits give high values] | activation [4] -0.532% [at 6.97 µM] | activation [5] -0.0987% [at 5.23 µM] | activation [6] 0.817% [at 5.99 µM] | activation [7] -0.761% [at 5.99 µM] | activity change, negative = cytotoxicity [8] 26.1% [at 5.99 µM] | activity change, negative = cytotoxicity [9] 1.61% [at 5.99 µM] | activity change, negative = cytotoxicity [10] 0.386% [at 5.99 µM] | activation [11] -3.27% [at 5.99 µM] | activity, negative = inhibition [12] 2.42% [at 5.62 µM] | activation [13] -4.1% [at 7.02 µM] | activity, negative = inhibition [14] 1.47% [at 5.58 µM] | activation [15] 0.272% [at 6.97 µM] | activation [16] 4.47% [at 8.39 µM] | activity change, negative = inhibition [17] 7.44% [at 8.39 µM] | activity change, negative = inhibition [19] -1.87% [at 8.38 µM]

NC(=O)c1ncn([C@@H]2O[C@H](CO)[C@@H](O)[C@H]2O)c1N
inactive: Potency [1] | Potency [2] | Potency [3] | outcome [4] | outcome [5] | Potency [6] | Potency [7] | Potency [8] | Potency [9] | Potency [10] | Potency [11] | Potency [12] | Potency [13] | Potency [14] | Potency [15] | Potency [16] | Potency [17] | Potency [18] | Potency [19]

COC(=O)[C@H]1[C@H]2C[C@@H]3c4[nH]c5cc(OC)ccc5c4CCN3C[C@H]2C[C@@H](OC(=O)COc2ccc(OC)cc2)[C@@H]1OC
inactive: Potency [1] | Potency [2] | Potency [3] | outcome [4] | outcome [5] | Potency [6] | Potency [7] | Potency [8] | Potency [9] | Potency [10] | Potency [11] | Potency [12] | Potency [13] | Potency [14] | Potency [15] | Potency [16] | Potency [19]

Reference: PubChem BioAssay (Tox21)
